Results on 42 sequences are retold here after PMC7819943, “Rice protein-binding microarrays: a tool to detect cis-acting elements near promoter regions in rice”.

Over roughly 35,000 sequences, “fluorescence intensity (a.u.)” has its median near 10,000; the highest 2% begin near 52,000. The entries come from a sample that favours the highest values as a whole.

The target in this assay is T1, OsWOX13 (Oryza sativa, UniProt Q5QMM3 1-267).
T1 sequence: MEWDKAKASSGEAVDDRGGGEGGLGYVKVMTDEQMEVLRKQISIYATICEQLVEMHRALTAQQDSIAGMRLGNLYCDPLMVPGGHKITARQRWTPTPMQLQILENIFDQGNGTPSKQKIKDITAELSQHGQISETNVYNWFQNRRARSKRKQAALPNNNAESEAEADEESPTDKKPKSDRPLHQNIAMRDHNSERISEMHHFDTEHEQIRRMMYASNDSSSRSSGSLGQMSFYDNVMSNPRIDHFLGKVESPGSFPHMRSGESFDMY
In words: protein-binding microarray (RPBM); PBS, 2% BSA, 51.3 ng/ul salmon testes DNA, 50 uM zinc acetate, 200 nM TF, 25 C, 1 h; high values mean tight binding. The note with it: protein: recombinant; tags: N-terminal polyhistidine and DsRed monomer fusion (pET32a); label: CyDye5-dUTP incorporated in the synthesized complementary strand; 3' TTTTT single-stranded linker to array surface; dsDNA, one strand shown. In outline:
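Binding signal is defined as the fluorescence intensity of each feature in arbitrary units, read on an Axon 4000B scanner. Transcription factors with N-terminal polyhistidine and DsRed fusions came from E. coli BL21-CodonPlus and were purified on Ni–NTA. They were incubated at 200 nM for 1 h at 25 °C on a custom Agilent array that had been made double-stranded with Cy5-dUTP, with 50 µM zinc acetate present, and the array was washed.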
“GAGAAATGGTAATTTAGCATGCTTATATATTGAGGTTTAGCGGAGTCACCTAGTGCAG”: the binding signal was 8510 fluorescence intensity (a.u.).

Consider “TAATCTGTGATGATGGATTCTCGTTAAGCATATGTTCTTTCGGAGTCACCTAGTGCAG”, for which the binding signal was 5830 fluorescence intensity (a.u.). The result for “TGGTGGTGGCTGGCGGCGGGGAGGATGAGAACGAGAGAAGCGGAGTCACCTAGTGCAG” reads 3920 fluorescence intensity (a.u.).

As for “TTCCGGCCTAGATTGAATCTGGGTTTAACCGTAAGAGTCCCGGAGTCACCTAGTGCAG”, the binding signal was 6260 fluorescence intensity (a.u.). Then “GTGGATATCAATCTGTATATACTAGATCCCCACCCACCATCGGAGTCACCTAGTGCAG”, with 6630 fluorescence intensity (a.u.); and “TCGAACAGGCCCTTAATTATCTGAGCTATCCTGCATGCTTCGGAGTCACCTAGTGCAG”, with 8320 fluorescence intensity (a.u.); and “GGCAAATTAACCAAGTTAGCTGCAGCTGCAGCTGGGATGGCGGAGTCACCTAGTGCAG”, with 9780 fluorescence intensity (a.u.). On to “CATTTGATTGTATTTCCATCTTATTCTTAATCTGTATAAGCGGAGTCACCTAGTGCAG”, for which the binding signal is 32100 fluorescence intensity (a.u.). For “ACCAATCACAACCATTCTTCTTCACTTACTTTCTCTTTTCCGGAGTCACCTAGTGCAG”, the binding signal is 6630 fluorescence intensity (a.u.). The result for “ATTGATTATGCCATGATTGGATCTTGGCACAGTGCTCTGCCGGAGTCACCTAGTGCAG” reads 60300 fluorescence intensity (a.u.); that for “ATATTATTATATTATAATTATACTGTATTTATATCTGATACGGAGTCACCTAGTGCAG”, 9100 fluorescence intensity (a.u.). In the case of “TTCTGTAATTGATGCTCCTGCATTTTAGTGTATAAGTGTACGGAGTCACCTAGTGCAG”, the binding signal was 36500 fluorescence intensity (a.u.).

As for “TTGATGATGTAACGTACGGTTGATTAATAATAAATTAGGTCGGAGTCACCTAGTGCAG”, the binding signal is 18400 fluorescence intensity (a.u.).

As to “TGCCAACTTATCCATCAATTGAGATTAATGATTTGGTCTTCGGAGTCACCTAGTGCAG”, the binding signal was 13900 fluorescence intensity (a.u.).

As to “CTATATCTTGATGCTTTGTTGATTAGTACCATGGATTGGCCGGAGTCACCTAGTGCAG”, the binding signal was 6900 fluorescence intensity (a.u.).

“GTCTTAATTATATTTGATAATCAACTTTATCCTTGGTTTGCGGAGTCACCTAGTGCAG”: the binding signal was 50800 fluorescence intensity (a.u.). Then “GAAGTTGATTATGAGCTCTTGGATCTTTTGGCAGGTGCAACGGAGTCACCTAGTGCAG”, with 19400 fluorescence intensity (a.u.); and “TGTGATTAAATGATTCCTCCAGTGCTATATGCCTATATAACGGAGTCACCTAGTGCAG”, with 17500 fluorescence intensity (a.u.).

For the sequence “TCAATTAATTGATTTATAATGATTTGGTCTTATCAATCCCCGGAGTCACCTAGTGCAG”, the binding signal was 53400 fluorescence intensity (a.u.). The result for “GTGATTGATGTAAATGCCTTAACGGTCCAGCACCTCAGCTCGGAGTCACCTAGTGCAG” reads 61200 fluorescence intensity (a.u.). The result for “CTTATAATTGATTTATAGTCTGTCATTGTATCTGCTCTTACGGAGTCACCTAGTGCAG” reads 65100 fluorescence intensity (a.u.); that for “ATCAATCTCAATGGTTAAATGATTGATCTATCATAATTCACGGAGTCACCTAGTGCAG”, 22100 fluorescence intensity (a.u.); that for “TCCATTAACATTTGCCATTATCGTACTGACTTTCGTACGACGGAGTCACCTAGTGCAG”, 3710 fluorescence intensity (a.u.). The result for “TAAGCCTAATTAGTCTATGATTAGCCATAAGTGCTACAGTCGGAGTCACCTAGTGCAG” reads 37800 fluorescence intensity (a.u.); that for “ATTGGACCTGAACACTGCTAATTAATTGGTATAAGTCATCCGGAGTCACCTAGTGCAG”, 8360 fluorescence intensity (a.u.); that for “GTCTAATTAGTCCATGATTAATTAGCCATAAGTTCTACAGCGGAGTCACCTAGTGCAG”, 53100 fluorescence intensity (a.u.). As for “GTTTCGTCTCGTAATTTACACGCAATCTGTGTAATTAGTTCGGAGTCACCTAGTGCAG”, the binding signal was 7230 fluorescence intensity (a.u.). Then “AGCCTAATTAATCCGTCATTAGCAAATATTTACTGTAGCACGGAGTCACCTAGTGCAG”, with 28400 fluorescence intensity (a.u.). Then “GTATGTGATTTTCTTTAATTAGAGTTCTTGCCTAAGGTTGCGGAGTCACCTAGTGCAG”, with 38300 fluorescence intensity (a.u.). The result for “CAAACTAATAATTTGGCTTTTGGCTTCTGCTGAAGCAAGTCGGAGTCACCTAGTGCAG” reads 4830 fluorescence intensity (a.u.).

As for “GTATGATTATCTTTCTTCGAGTAATTAACACGAAACGATGCGGAGTCACCTAGTGCAG”, the binding signal is 40700 fluorescence intensity (a.u.). The result for “ATTAATGAACTGTGACATTTCCTTAATTTCATTTTGCTCTCGGAGTCACCTAGTGCAG” reads 23800 fluorescence intensity (a.u.). Then “TGTGTTAAACTATATAATTTTCTCTAAAACATAATGGTACCGGAGTCACCTAGTGCAG”, with 3720 fluorescence intensity (a.u.); and “CATATAAATTGACAACTTCTACTTAAACCTGACATGTGGGCGGAGTCACCTAGTGCAG”, with 54500 fluorescence intensity (a.u.); and “GCTGATTGCCATTGATTCATATTCATTGTGTGCCATCTGGCGGAGTCACCTAGTGCAG”, with 58800 fluorescence intensity (a.u.). Then “CAAAACTGAGTACATTGGATTGGACCATCTAAAAGGAAATCGGAGTCACCTAGTGCAG”, with 4580 fluorescence intensity (a.u.); and “AAATTGACAAGATAGATCAATATATAATATATCACTACACCGGAGTCACCTAGTGCAG”, with 10200 fluorescence intensity (a.u.); and “CTCCTTAATTTACTTATTTGTCTTTAATTGGTTCTCGCACCGGAGTCACCTAGTGCAG”, with 33700 fluorescence intensity (a.u.).

For “GCACTAGTGATTGGAACAATATTAATTTCAGAAACATTGCCGGAGTCACCTAGTGCAG”, the binding signal is 32700 fluorescence intensity (a.u.). Consider “CCATCTGATTAGAGATTTGATCCTATACCTTCCTAAACATCGGAGTCACCTAGTGCAG”, for which the binding signal was 40700 fluorescence intensity (a.u.). The result for “ATTCCAATTGATTTTAGTTAGTTTTCATACATAGTTAACACGGAGTCACCTAGTGCAG” reads 10900 fluorescence intensity (a.u.). Turning to “GAATTAGCTTGATTGACAGAAACAAATGGCTACAACTACACGGAGTCACCTAGTGCAG”, the binding signal is 50600 fluorescence intensity (a.u.).
